Source: PubChem BioAssay (EPA / NIEHS)
“And” between values parts separate entries of the source, which are not always exact repeats. Equal values may be shown once. Records with an inconclusive call do not appear. The source made the active and inactive calls. The calls were made as follows, unless noted: active = hit-call score of the fitted dose curve at least 0.9, where 1 is the maximum; inconclusive = response in the unintended direction; inactive = score below 0.9.

Tests used:
[1] = biological target: human Peroxisome Proliferator-activated Receptor delta (PPARd), PPARD (gene 5467) (UniProt Q03181); experiment: ATG_PPARd_TRANS: Attagene TRANS-FACTORIAL HepG2 Assay for human Peroxisome Proliferator-activated Receptor delta (PPARd) (AID 2283002)
Outline: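 Fluorescence from capillary electrophoresis of labelled RT-PCR reporter fragments gives the signal; DMSO sets baseline. Cells: HepG2 transiently carrying GAL4-UAS reporter units plus chimeric nuclear receptor-Gal4 proteins, exposed to chemicals for 24 h.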

[2] = BSK_3C_Vis: BioMAP Diversity Plus: 3C Assay for Morphology Visualization (AID 2283025; active = hit-call score of the fitted dose curve at least 0.9, where 1 is the maximum; inactive = score below 0.9;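 also: fitted both ways so gain or loss versus DMSO counts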); settings: primary human endothelial cells (HUVEC)
Outline: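 Human umbilical vein endothelial cells in the 3C system were imaged by light microscopy 24 h after chemical dosing to record cell morphology. Activity was fitted bidirectionally against DMSO as negative control and baseline; the endpoint serves as a background control.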

[3] = read-out: Transforming growth factor beta 1 (TGFb1), TGFB1 (gene 7040); experiment: BSK_BE3C_TGFb1: BioMAP Diversity Plus: BE3C Assay for Transforming growth factor beta 1 (TGFb1) Biomarker Activity (AID 2283036; active = hit-call score of the fitted dose curve at least 0.9, where 1 is the maximum; inactive = score below 0.9); settings: primary human bronchial epithelial cells; actives raise or lower the signal
Outline: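 Human primary bronchial epithelial cells (BE3C system) were dosed with chemical and TGF-b1 levels measured by ELISA at 24 h. Activity was fitted bidirectionally relative to DMSO negative control as baseline.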

[4] = read-out: Transforming growth factor beta 1 (TGFb1), TGFB1 (gene 7040); experiment: BSK_KF3CT_TGFb1: BioMAP Diversity Plus: KF3CT Assay for Transforming growth factor beta 1 (TGFb1) Biomarker Activity (AID 2283072; active = hit-call score of the fitted dose curve at least 0.9, where 1 is the maximum; inactive = score below 0.9); settings: primary human keratinocytes with fibroblasts; actives raise or lower the signal
Outline: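 Human keratinocyte plus foreskin fibroblast primary co-culture, dosed with chemical for 24 h. TGF-b1 quantified by ELISA. Activity fitted bidirectionally against DMSO negative control as baseline.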

[5] = biological target: Peroxisome proliferator-activated receptor gamma (Homo sapiens) (UniProt P37231); experiment: OT_PPARg_PPARgSRC1_0480: Odyssey Thera (OT) 8-hour Protein-Complementation Assay for Peroxisome Proliferator-activated Receptor Gamma / SRC-1 Co-activator (AID 2283387);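 also: nuclear to cytoplasmic split Venus YFP fluorescence ratio reporting PPARg SRC-1 interaction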
Outline: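 Read-out: 488 nm N/C fluorescence ratio from complemented Venus YFP fragments, ≥350 cells per image, gain-of-signal fitted against DMSO baseline. Fusions of PPARg/SRC-1 with IFP1/IFP2 expressed transiently in HEK293T; compounds applied 8 h.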

[6] = biological target: Peroxisome proliferator-activated receptor gamma (Homo sapiens) (UniProt P37231); experiment: OT_PPARg_PPARgSRC1_1440: Odyssey Thera (OT) 24-hour Protein-Complementation Assay for Peroxisome Proliferator-activated Receptor Gamma/ SRC-1 Co-activator (AID 2283388);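 also: nuclear to cytoplasmic ratio of reconstituted Venus YFP fluorescence in fixed imaged cells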
Outline: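 Cells carrying the PPARg/SRC-1 fragment-complementation reporter receive compound for 24 hours, are fixed and counterstained with Draq5, then imaged. Increased nuclear relative to cytoplasmic YFP fluorescence above DMSO baseline indicates binding activity.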

[7] = CEETOX_H295R_MTT_cell_viability: Viability Assessment in the CeeTox HT-H295R MTT Assay (AID 2283718; active = hit-call score of the fitted dose curve at least 0.9, where 1 is the maximum; inactive = score below 0.9)
Outline: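 Human H295R adrenal cells, prestimulated 48 h with 10 uM forskolin, were exposed 48 h to chemicals in 0.1% DMSO. Viability was measured in the same wells by MTT (0.5 mg/ml, 4 h, 37 C), absorbance 570/650 nm, as percent of controls.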

[8] = read-out: Matrix Metallopeptidase 1 (MMP1), MMP1 (gene 4312); experiment: BSK_MyoF_MMP1: BioMAP Diversity Plus: MyoF Assay for Matrix Metallopeptidase 1 (MMP1) Biomarker Activity (AID 2284268; active = hit-call score of the fitted dose curve at least 0.9, where 1 is the maximum; inactive = score below 0.9); settings: primary human lung fibroblasts
Outline: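 Fibroblasts from human lung receive compound for 24 h before ELISA quantitation of MMP1. DMSO serves as baseline, and the endpoint is fitted for signal gain.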

SERPINA7 (gene 6906) = experiment: CCTE_GLTED_hTBG: CCTE's human Thyroxine-binding Globulin (TBG) Inhibition Assay, Great Lakes Toxicology and Ecology Division (GLTED) Lab (AID 2284343);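 also: active chemicals lower fluorescence versus DMSO baseline by displacing probe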
Outline: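 Cell-free binding assay in which human TBG is incubated with test chemical for 2 hours and displacement of the fluorescent probe ANSA is read at 380 nm excitation/475 nm emission. Activity is fitted against DMSO as the negative control.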

[9] = CCTE_Padilla_ZF_Score.General: CCTE's 144 Hour Post-fertilization zebrafish Assay Score for General Malformation, Padilla Lab (AID 2284411; active = hit-call score of the fitted dose curve at least 0.9, where 1 is the maximum; inactive = score below 0.9)
Outline: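 Wild-type zebrafish embryos were plated singly at 6-8 hpf in 10% Hanks' and exposed in sealed wells at 26C until rinsed on 5 dpf. At 6 dpf two blinded assessors scored mortality, hatching and malformations by stereomicroscopy; gain-of-signal versus DMSO.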

TTR (gene 7276) = experiment: CCTE_GLTED_hTTR_0.125uM: CCTE's human Transthyretin (hTTR) Inhibition Assay, with 0.125uM TTR, Great Lakes Toxicology and Ecology Division (GLTED) Lab (AID 2284431; active = hit-call score of the fitted dose curve at least 0.9, where 1 is the maximum; inactive = score below 0.9;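 also: hits lower the fluorescence signal relative to DMSO baseline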)
Outline: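 Activity is defined as decreased ANSA fluorescence (ex 380, em 475) from human transthyretin, 0.125uM, following 2-hour chemical exposure in a cell-free setup, with DMSO as baseline.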

[10] = ATG_M_19_TRANS: Attagene TRANS-FACTORIAL HepG2 Assay for M19 Transcription Factor (Internal Marker) (AID 2282974); settings: HepG2 Attagene TRANS-FACTORIAL M19 internal marker reporter
Outline: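 24 h chemical exposure of transiently transfected HepG2 (MRTU library). RNA → oligo(dT) RT → PCR → 6-FAM labelling → HpaI cut → CE fluorescence. Positive-direction fit vs DMSO baseline; background internal-marker readout.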

[11] = biological target: human Vitamin D Receptor (VDR), VDR (gene 7421) (UniProt P11473); experiment: ATG_VDR_TRANS: Attagene TRANS-FACTORIAL HepG2 Assay for human Vitamin D Receptor (VDR) (AID 2283022)
Outline: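 Multiplexed TRANS reporter in HepG2; 24 h treatment; reporter mRNA by RT-PCR plus capillary electrophoresis; upregulation scored relative to DMSO.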

[12] = biological target: human Norepinephrine Transporter (NET), SLC6A2 (gene 6530) (UniProt P23975); experiment: NVS_TR_hNET: NovaScreen (NVS) Transporter Assay for human Norepinephrine Transporter (NET) (AID 2283377);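 also: displacement of radioligand from human NET seen as loss of scintillation signal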
Outline: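 Cell-free radioligand binding using CHO-derived membrane protein expressing human NET, read by filter scintillation counting 1 h after dosing; loss of signal vs DMSO. Initial duplicate screen at 25 uM, actives retested in concentration series.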

[13] = biological target: Retinoic acid receptor RXR-alpha (Homo sapiens) (UniProt P19793); experiment: OT_NURR1_NURR1RXRa_1440: Odyssey Thera (OT) 24-hour HEK293T Protein Complementation Assay for Nurr1/retinoid X receptor (RXR) (AID 2283386)
Outline: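 HEK293T cells were dosed with compound and read 24 h later by fluorescence intensity in a protein-fragment complementation format, where Nurr1–RXRα interaction reconstitutes a split reporter. Activity was fitted as gain of signal relative to DMSO baseline.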

[14] = ACEA_AR_agonist_AUC_viability: ACEA Biosciences xCELLigence Real-Time Cell Analysis on Androgen Receptor Agonism for Viability (AID 2283775)
Outline: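 Read-out is area under the impedance curve at 80 h post-dose in 22Rv1 cells, with DMSO as baseline and signal loss taken as reduced viability. Compounds ran in duplicate from 100 uM final.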

[15] = CCTE_Deisenroth_AIME_384WELL_CTox_Inactive: Cytotoxicity Assessment (CTOX) in CCTE's 384-well Estrogen Receptor Transactivation Assay without AIME metabolic competence (metabolism negative), Deisenroth Lab (AID 2284039);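 also: cell viability via live-cell protease substrate cleaved to fluorescent probe; cells exposed 24 h to medium preincubated 2 h with alginate-water beads without S9; loss of fluorescence signal means loss of viability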
Outline: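 VM7Luc4E2 human breast cells received conditioned medium from a 2 h incubation of chemical with alginate-water microspheres (no S9), then were exposed 24 h. Viability was read as protease-substrate cleavage to a fluorescent probe; loss of signal was fitted bidirectionally over 0.002–200 uM.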

[16] = biological target: Estrogen-related receptor gamma (Homo sapiens) (UniProt P62508); experiment: ATG_ERRg_TRANS: Attagene TRANS-FACTORIAL HepG2 Assay for human Estrogen-Related Receptor gamma (ERRg) (AID 2282977); settings: HepG2 Attagene TRANS reporter, ERRg transactivation;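 also: hits increase reporter signal over DMSO so potencies reflect activators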
Outline: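 HepG2 cells transiently transfected with multiplexed GAL4-UAS reporter units and chimeric NR-Gal4 constructs were exposed to test chemicals for 24 h. Reporter mRNA was measured by RT-PCR, 6-FAM primer extension, HpaI digestion and capillary electrophoresis; gain-of-signal versus DMSO.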

[17] = biological target: Estrogen receptor (Homo sapiens) (UniProt P03372); experiment: ATG_ERa_TRANS: Attagene TRANS-FACTORIAL HepG2 Assay for human Estrogen Receptor alpha (ERa) (AID 2282970); settings: HepG2 Attagene TRANS ERa GAL4 reporter, mRNA
Outline: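 Multiplexed cell-based reporter format in HepG2: chimeric ERa-Gal4 protein drives GAL4-UAS reporter transcription. Fluorescent reporter mRNA quantified by capillary electrophoresis 24 hours after dosing; endpoint fitted as signal gain against DMSO.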

[18] = biological target: human Thyroid Receptor alpha (THRa1), THRA (gene 7067) (UniProt P10827); experiment: ATG_THRa1_TRANS: Attagene TRANS-FACTORIAL HepG2 Assay for human Thyroid Receptor alpha (THRa1) (AID 2283014)
Outline: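 Measured here is mRNA from a GAL4-UAS reporter in transfected HepG2 cells carrying a Gal4-fused receptor, 24 h post-dose. DMSO served as negative control and baseline.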

Measured: AC50

Sequence of human Peroxisome Proliferator-activated Receptor delta (PPARd), PPARD (gene 5467) (Q03181 whole entry, looked up, the tested form may be a part): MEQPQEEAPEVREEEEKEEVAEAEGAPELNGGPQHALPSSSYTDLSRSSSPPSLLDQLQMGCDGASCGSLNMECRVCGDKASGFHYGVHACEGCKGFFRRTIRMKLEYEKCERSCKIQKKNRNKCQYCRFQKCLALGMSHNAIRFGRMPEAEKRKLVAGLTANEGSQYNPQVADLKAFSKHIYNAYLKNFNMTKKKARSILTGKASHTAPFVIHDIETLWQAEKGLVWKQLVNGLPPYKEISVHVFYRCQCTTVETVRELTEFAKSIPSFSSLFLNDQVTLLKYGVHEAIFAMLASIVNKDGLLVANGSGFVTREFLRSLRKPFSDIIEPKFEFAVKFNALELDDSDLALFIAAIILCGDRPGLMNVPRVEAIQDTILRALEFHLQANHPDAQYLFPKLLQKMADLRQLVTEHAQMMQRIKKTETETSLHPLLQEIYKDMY
Sequence of human Norepinephrine Transporter (NET), SLC6A2 (gene 6530) (P23975 whole entry, looked up): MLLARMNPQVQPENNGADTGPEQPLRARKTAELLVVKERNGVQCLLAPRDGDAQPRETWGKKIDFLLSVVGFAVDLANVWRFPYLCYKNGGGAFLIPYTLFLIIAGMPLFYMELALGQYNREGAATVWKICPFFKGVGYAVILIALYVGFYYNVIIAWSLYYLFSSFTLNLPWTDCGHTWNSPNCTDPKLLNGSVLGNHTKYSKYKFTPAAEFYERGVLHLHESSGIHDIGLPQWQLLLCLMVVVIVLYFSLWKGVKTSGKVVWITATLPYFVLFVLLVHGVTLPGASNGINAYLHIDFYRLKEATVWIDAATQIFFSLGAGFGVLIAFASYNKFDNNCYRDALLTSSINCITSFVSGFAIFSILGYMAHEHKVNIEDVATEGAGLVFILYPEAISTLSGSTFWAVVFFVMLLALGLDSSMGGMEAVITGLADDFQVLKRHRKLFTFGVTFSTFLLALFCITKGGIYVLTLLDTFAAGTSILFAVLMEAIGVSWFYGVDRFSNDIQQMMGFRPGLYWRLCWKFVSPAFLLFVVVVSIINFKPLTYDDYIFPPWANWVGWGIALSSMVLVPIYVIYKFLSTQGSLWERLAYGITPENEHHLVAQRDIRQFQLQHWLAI
Sequence of Retinoic acid receptor RXR-alpha (Homo sapiens) (P19793 whole entry, looked up, the tested form may be a part): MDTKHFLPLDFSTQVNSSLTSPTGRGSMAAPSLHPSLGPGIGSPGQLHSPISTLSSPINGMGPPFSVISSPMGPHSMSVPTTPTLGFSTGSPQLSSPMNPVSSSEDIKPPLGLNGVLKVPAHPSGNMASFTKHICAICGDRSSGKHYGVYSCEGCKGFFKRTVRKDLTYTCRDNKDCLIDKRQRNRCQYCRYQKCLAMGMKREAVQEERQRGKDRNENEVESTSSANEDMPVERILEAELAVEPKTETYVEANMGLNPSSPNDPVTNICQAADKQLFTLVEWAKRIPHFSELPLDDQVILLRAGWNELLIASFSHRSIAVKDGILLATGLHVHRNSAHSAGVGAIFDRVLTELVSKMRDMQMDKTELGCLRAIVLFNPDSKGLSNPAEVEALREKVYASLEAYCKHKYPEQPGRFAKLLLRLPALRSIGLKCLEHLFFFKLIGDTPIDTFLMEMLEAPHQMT
Sequence of Estrogen-related receptor gamma (Homo sapiens) (P62508 whole entry, looked up, the tested form may be a part): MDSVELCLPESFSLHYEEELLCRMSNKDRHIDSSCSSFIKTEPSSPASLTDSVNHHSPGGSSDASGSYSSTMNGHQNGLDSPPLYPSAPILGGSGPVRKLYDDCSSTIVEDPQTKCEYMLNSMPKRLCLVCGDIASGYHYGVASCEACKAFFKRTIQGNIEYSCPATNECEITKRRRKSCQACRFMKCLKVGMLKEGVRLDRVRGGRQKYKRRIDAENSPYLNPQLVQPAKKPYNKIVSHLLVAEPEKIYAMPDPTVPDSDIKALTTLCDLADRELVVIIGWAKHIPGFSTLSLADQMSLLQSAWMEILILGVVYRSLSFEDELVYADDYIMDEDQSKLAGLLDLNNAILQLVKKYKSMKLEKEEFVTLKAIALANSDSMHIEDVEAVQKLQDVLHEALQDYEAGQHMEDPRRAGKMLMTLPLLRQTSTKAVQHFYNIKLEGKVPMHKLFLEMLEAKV
Sequence of Peroxisome proliferator-activated receptor gamma (Homo sapiens) (P37231 whole entry, looked up, the tested form may be a part): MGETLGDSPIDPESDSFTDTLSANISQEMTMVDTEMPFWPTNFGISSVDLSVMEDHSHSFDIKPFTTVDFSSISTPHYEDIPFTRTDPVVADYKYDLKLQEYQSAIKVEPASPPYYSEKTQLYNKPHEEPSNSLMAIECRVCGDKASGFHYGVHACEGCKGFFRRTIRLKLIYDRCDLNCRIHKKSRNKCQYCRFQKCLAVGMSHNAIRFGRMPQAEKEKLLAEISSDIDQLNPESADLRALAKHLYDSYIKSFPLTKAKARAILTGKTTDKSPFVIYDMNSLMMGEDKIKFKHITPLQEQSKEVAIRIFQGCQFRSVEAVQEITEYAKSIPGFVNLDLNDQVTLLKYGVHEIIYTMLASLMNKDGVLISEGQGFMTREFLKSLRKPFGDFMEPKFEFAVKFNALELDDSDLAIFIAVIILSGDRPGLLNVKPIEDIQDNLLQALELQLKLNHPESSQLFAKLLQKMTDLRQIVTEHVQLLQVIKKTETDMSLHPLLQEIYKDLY
Sequence of human Thyroid Receptor alpha (THRa1), THRA (gene 7067) (P10827 whole entry, looked up, the tested form may be a part): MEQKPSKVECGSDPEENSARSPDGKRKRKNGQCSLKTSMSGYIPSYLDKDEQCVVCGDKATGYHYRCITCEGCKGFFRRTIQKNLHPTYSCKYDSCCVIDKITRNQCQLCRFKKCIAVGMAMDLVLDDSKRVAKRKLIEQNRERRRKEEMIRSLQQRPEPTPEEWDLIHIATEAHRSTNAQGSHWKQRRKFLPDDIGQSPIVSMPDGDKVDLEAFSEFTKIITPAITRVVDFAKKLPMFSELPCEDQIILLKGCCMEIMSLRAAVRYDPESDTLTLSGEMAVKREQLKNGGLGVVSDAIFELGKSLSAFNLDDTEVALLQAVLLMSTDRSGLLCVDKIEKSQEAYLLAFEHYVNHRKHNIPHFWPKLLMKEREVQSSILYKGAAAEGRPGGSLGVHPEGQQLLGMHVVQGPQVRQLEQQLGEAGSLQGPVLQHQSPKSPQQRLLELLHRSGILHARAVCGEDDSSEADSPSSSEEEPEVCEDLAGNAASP
Sequence of Estrogen receptor (Homo sapiens) (P03372 whole entry, looked up, the tested form may be a part): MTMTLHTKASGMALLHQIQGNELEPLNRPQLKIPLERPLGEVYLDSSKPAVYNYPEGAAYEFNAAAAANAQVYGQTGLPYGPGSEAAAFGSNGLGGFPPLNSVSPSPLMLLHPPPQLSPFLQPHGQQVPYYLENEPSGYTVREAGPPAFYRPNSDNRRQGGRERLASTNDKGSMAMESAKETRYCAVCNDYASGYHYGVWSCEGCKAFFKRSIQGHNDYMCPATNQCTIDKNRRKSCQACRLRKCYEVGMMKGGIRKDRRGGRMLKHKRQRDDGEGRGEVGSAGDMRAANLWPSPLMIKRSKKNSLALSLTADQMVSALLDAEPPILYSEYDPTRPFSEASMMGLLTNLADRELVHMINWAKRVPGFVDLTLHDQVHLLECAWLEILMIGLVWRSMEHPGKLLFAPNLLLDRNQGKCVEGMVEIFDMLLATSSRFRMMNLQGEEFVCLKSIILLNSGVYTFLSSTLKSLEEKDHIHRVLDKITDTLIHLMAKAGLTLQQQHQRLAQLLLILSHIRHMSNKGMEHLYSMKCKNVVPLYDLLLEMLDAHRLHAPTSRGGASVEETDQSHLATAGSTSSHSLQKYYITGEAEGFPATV
Sequence of human Vitamin D Receptor (VDR), VDR (gene 7421) (P11473 whole entry, looked up): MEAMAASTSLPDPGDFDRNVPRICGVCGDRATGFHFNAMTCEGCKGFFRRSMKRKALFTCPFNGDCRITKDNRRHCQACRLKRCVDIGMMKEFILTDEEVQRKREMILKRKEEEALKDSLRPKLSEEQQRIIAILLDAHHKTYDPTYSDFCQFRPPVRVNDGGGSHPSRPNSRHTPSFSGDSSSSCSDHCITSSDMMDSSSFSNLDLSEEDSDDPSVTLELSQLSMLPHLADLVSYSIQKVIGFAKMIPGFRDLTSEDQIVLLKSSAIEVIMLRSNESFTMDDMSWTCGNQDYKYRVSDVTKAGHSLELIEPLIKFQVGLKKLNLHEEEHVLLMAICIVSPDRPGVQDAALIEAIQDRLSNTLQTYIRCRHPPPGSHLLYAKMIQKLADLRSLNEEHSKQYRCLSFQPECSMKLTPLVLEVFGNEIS

Sc1nc2ccccc2s1
active: SERPINA7 (gene 6906) 50 µM | [9] 5.5 µM | TTR (gene 7276) 9.1 µM
inactive: [1] | [2] | [3] | [4] | [5] | [6] | [7] | [8]

CNC(=C[N+](=O)[O-])NCCSCc1csc(CN(C)C)n1
inactive: [10]

Oc1cccc2ccccc12
active: [12] 21 µM | [8] 12.1 µM | SERPINA7 (gene 6906) 4.58 µM | TTR (gene 7276) 3.07 µM
inactive: [11] | [2] | [3] | [4] | [13] | [14] | [15]

CC/C=C\CCO
inactive: [10] | [16] | [13] | [15]

OC(C(F)(F)F)(C(F)(F)F)C(O)(C(F)(F)F)C(F)(F)F
active: [8] 48.4 µM and 47.9 µM | [9] 1.18 µM

CCc1cc(C(N)=S)ccn1
inactive: [11]

CC1=CCCC(C)(C)C12CCC(C)O2 (stereo not given)
inactive: [10]

Oc1ccc(Cl)cc1C1CCCC1
inactive: [1] | [18]
active: [17] 4.12 µM

O=C(CC(C(=O)OC1CCCCC1)S(=O)(=O)O)OC1CCCCC1 (stereo not given)
inactive: [16] | [18] | [13] | [5] | [6] | [14] | [15]

c1ccc2c(c1)Oc1ccccc1S2
inactive: [11]
active: [17] 27.9 µM

CC(C)CC(=O)CC(C)CC(C)C (stereo not given)
inactive: [10] | [3] | [4] | [8] | [9]
active: [2] 37.8 µM

O=C(Oc1ccccc1)c1ccccc1
inactive: [10] | [16] | [13] | [5] | [6] | [14]
active: SERPINA7 (gene 6906) 8.47 µM | TTR (gene 7276) 24.2 µM

c1ccc(CNc2ncnc3nc[nH]c23)cc1
inactive: [18] | [7] | [14]

CCCCCCCCCCCCCCCCCC[N+](C)(C)C
inactive: [17] | [1] | [11] | [3] | [9]
active: [16] 25 µM | [2] 1.34 µM | [4] 2.15 µM | [12] 2.93 µM | [8] 1.24 µM

COc1ccc2ccccc2c1
inactive: [17] | [18]
active: [12] 25 µM

NC(N)=Nc1nc(CSCCC(N)=NS(N)(=O)=O)cs1
inactive: [17]

CCO[Si](CCCN)(OCC)OCC
inactive: [16] | [1] | [5] | [6] | [7] | [14]
